D1 ag: activates the human D1 dopamine receptor. HEK293 T-REx D1 cells, calcium flux, agonist mode. activation, % at 2 µM. actives 1% (n = 360,000). AID 504660; further: 0% is about no effect
Target sequence (P21728 whole entry, looked up): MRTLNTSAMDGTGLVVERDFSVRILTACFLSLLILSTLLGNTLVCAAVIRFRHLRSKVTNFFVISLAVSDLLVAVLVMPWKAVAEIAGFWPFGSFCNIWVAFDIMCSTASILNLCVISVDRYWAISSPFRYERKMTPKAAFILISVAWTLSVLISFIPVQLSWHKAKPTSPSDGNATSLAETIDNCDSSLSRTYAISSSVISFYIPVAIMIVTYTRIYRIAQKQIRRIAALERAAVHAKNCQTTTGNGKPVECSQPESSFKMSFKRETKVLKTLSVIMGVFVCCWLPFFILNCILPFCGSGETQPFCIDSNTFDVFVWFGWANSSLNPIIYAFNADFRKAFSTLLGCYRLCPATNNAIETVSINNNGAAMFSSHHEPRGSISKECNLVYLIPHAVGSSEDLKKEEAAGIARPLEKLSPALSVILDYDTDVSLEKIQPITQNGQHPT
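Inducible HEK293 T-REx D1 cells, force-coupled to calcium signalling, were plated at 4000 cells/well with tetracycline and held overnight at 30 C. After no-wash calcium dye loading, compound-evoked calcium rise over 180 s flagged agonists.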
D1 antagonist: blocks dopamine activation of the human D1 receptor | P21728 | HEK293 TREx D1 cells, calcium flux, dopamine EC80; hits give low values | actives 3.2% (n = 360,000) | activity change, negative = inhibition, % at 10 µM; in the data active means activity change below about -30%; further: on the % scale 0 is the no-effect control and ±100 the full control effect
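Tetracycline-induced HEK293 T-REx cells with force-coupled D1 receptor were loaded with a no-wash calcium dye. Compound was added after a 10 s baseline and read kinetically for 180 s; EC80 dopamine was then added and calcium flux followed another 180 s.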
D1 PAM: enhances dopamine response at the human D1 receptor; HEK293 TREx D1 cells, calcium flux, dopamine EC20 potentiation; AID 504651; potentiation, % at 10 µM; P21728; actives 0.036% (n = 360,000); in the data active means potentiation above about 30%; further: 0% is about no effect
TRHR PAM: TRH receptor (human) allosteric enhancement. P34981. TRHR cells, fluo-8 calcium fluorescence, EC20 TRH enhancement. enhancement, % at 2 µM. actives 0.66% (n = 360,000). AID 493056; in the data active means enhancement above about 30%; further: 0% is about no effect
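Enhancer read-out: after compound pinning and an initial kinetic agonist-mode read, an EC20 of TRH (10 nM final) was injected and fluo-8 calcium signal (Ex 480/Em 530) followed at 1 s/cycle for 100 cycles in TRHR-expressing cells.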
TRHR ag: TRH receptor (human) agonism; P34981; TRHR cells, calcium flux fluo-8, FDSS agonist mode; activation, % at 2 µM; actives 0.18% (n = 360,000); further: 0% is about no effect
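Read-out: compound-evoked intracellular calcium rise in TRHR cells, fluo-8 dye, kinetic FDSS fluorescence at 1 s/cycle following a 10-cycle baseline. Cells cultured overnight before dye loading (30 min–1.5 h, RT).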
Starred values were filed as active, the others as inactive. A selection: hits, their analogues and other compounds. The true share with any hit is near 4.7%. Unless noted, no stated cut-off is given here; in the data, active means activation above about 30%; inactive means the rest.

For CN(C)CCCN(C(=O)c1ccc(C(=O)c2ccccc2)cc1)c1nc2c(F)cccc2s1 the results were D1 ag 8.6, D1 antagonist -7.5, D1 PAM 0.0, TRHR PAM 1.8 and TRHR ag 0.4.
`O=C(Nc1ccc(N2CCN(CCOc3ccc(Cl)cc3)CC2)c(C(=O)O)c1)c1ccc(F)cc1` gave D1 ag 3.1, D1 antagonist -13.0, D1 PAM -1.1, TRHR PAM 6.1 and TRHR ag -0.4.
`CNCCC(Oc1ccc(C(F)(F)F)cc1)c1ccccc1` (stereo not given) gave D1 ag 62.4*, TRHR PAM 4.6 and TRHR ag 3.0.
O=C(Nc1cc(S(=O)(=O)N2CCOCC2)ccc1O)c1ccc(NS(=O)(=O)c2ccc(Cl)s2)cc1 was read as D1 ag -0.6, D1 antagonist -67.7*, D1 PAM -12.4, TRHR PAM 0.3 and TRHR ag -0.3.
For C=CCN1C(=O)/C(=C/c2ccc(O)c(OC)c2)S/C1=N/c1nccs1 the results were D1 ag 129.7*, D1 antagonist -2.6, D1 PAM 6.7, TRHR PAM 5.2 and TRHR ag 72.0*.
Nc1ccc(NC(=S)Nc2ccccc2)cc1 was read as D1 ag -1.8, D1 antagonist -56.9*, D1 PAM -1.4, TRHR PAM -4.3 and TRHR ag 0.4.
`CC(C)Cn1c(N)c(C(=O)COC(=O)C2CCCCC2)c(=O)n(C)c1=O` gave D1 ag 14.2, D1 antagonist -37.7*, D1 PAM 1.9, TRHR PAM 1.7 and TRHR ag 1.3.
Screening COCCCNC(=O)C1CCN(c2nc3ccc(C)cc3[nH]2)CC1 returned D1 ag 2.3, D1 antagonist -55.5*, D1 PAM -2.0, TRHR PAM -1.8 and TRHR ag 0.2.
CC(C)Sc1oc(-c2ccco2)nc1S(=O)(=O)c1ccccc1 was read as D1 ag 0.5, D1 antagonist -48.5*, D1 PAM 6.2, TRHR PAM 8.8 and TRHR ag 0.1.
Screening O=C(Nc1ccc(N2CCC(c3ccccc3)C2)c(C(=O)O)c1)c1ccc(Cl)cc1 (stereo not given) returned D1 ag 2.2, D1 antagonist -4.8, D1 PAM -4.4, TRHR PAM 2.8 and TRHR ag -0.2.
COc1ccc(C(=O)N2CCN(c3ccccc3OC)CC2)cc1 was read as D1 ag 3.7, D1 antagonist -7.9, D1 PAM -10.1, TRHR PAM -1.8 and TRHR ag 1.6.
Cc1cccnc1N(C(=O)Nc1ccccc1)C1=NCC(C)(C)S1 was read as D1 ag 2.4, D1 antagonist 0.7, D1 PAM 1.4, TRHR PAM 2.6 and TRHR ag -0.1.
`CCc1ccc(-n2nc3ccc(NC(=O)c4ccc(C#N)cc4F)cc3n2)cc1` gave D1 ag -0.2, D1 antagonist 5.8, D1 PAM -4.0, TRHR PAM -5.6 and TRHR ag 0.9.
For O=C(Nc1cccc(C(F)(F)F)c1)C1CCCN(S(=O)(=O)c2cccc3nsnc23)C1 (stereo not given) the results were D1 ag -1.5, D1 antagonist 7.9, D1 PAM 0.1, TRHR PAM -3.9 and TRHR ag 0.6.
For CCC1CCC(C(=O)NC(C(=O)Nc2cccc(OC)c2)C(C)C)CC1 (stereo not given) the results were D1 ag 4.4, D1 antagonist -32.0*, D1 PAM -0.8, TRHR PAM -9.4 and TRHR ag -0.1.
Screening Cc1ccc(NC(=O)COc2cccc(-n3cnnn3)c2)cc1[N+](=O)[O-] returned D1 ag 23.0, D1 antagonist -45.5*, D1 PAM -4.5, TRHR PAM 9.7 and TRHR ag -1.6.
`Cc1cc2c(s1)c1cnn(Cc3cc(C(F)(F)F)cc(Cl)c3F)c(=O)c1n2C` gave D1 ag 5.6, D1 antagonist -35.0*, D1 PAM -5.0, TRHR PAM 6.0 and TRHR ag 1.6.
CCO[C@H]1OC(C(=O)O)=C[C@@H](c2ccc3c(c2)OCO3)[C@@H]1CCCO was read as D1 ag -3.3, D1 antagonist -13.6, D1 PAM 62.5*, TRHR PAM 2.0 and TRHR ag -0.1.
`CCCN(CCC)C(C)C(=O)NCC1(c2ccccc2)CCCC1` (stereo not given) gave D1 ag -0.1, D1 antagonist -41.2*, D1 PAM -4.3, TRHR PAM -9.8 and TRHR ag 8.8.
CN(C)S(=O)(=O)c1ccc(C(=O)Nc2ccc(S(=O)(=O)NC3=NCCCCC3)cc2)cc1 was read as D1 ag 6.6, D1 antagonist -5.6, D1 PAM 3.2, TRHR PAM -3.3 and TRHR ag 0.3.
`Cc1ccc([N+](=O)[O-])cc1N/C=C1\CCCCC1=O` gave D1 ag 36.9*, D1 antagonist 12.6, D1 PAM -4.3, TRHR PAM 12.8 and TRHR ag -0.1.
Screening CC(C)CC(=O)NC1CC(=O)N(c2ccc3c(c2)OCCO3)C1 (stereo not given) returned D1 ag 1.0, D1 PAM -0.5, TRHR PAM 10.7 and TRHR ag -0.8.
`CN(C)CC(CCC(CN(C)C)C(O)(c1ccccc1)c1ccccc1)C(O)(c1ccccc1)c1ccccc1` (stereo not given) gave D1 ag 27.3, D1 antagonist -41.4*, D1 PAM -6.9, TRHR PAM -14.8 and TRHR ag 4.5.
`CCC1CN(C(=O)Nc2cccc3c2CCCC3)c2cc(Cl)ccc2O1` (stereo not given) gave D1 ag 6.3, D1 antagonist 3.4, D1 PAM 1.1, TRHR PAM -0.9 and TRHR ag 1.0.
For O=C(/C=C/c1ccc2c(c1)OCO2)c1cccnc1 the results were D1 ag 0.1, D1 antagonist -8.6, D1 PAM 1.2, TRHR PAM 2.4 and TRHR ag 0.8.
For CCOC(=O)c1cc(S(=O)(=O)Nc2ccc(OC(F)(F)F)cc2)[nH]n1 the results were D1 ag 4.3, D1 antagonist -14.1, D1 PAM -0.7, TRHR PAM -3.2 and TRHR ag -0.1.
Screening CC/C(=N/Nc1cccc(Cl)c1)c1cnnc(SC)n1 returned D1 ag 1.5, D1 antagonist -37.4*, D1 PAM -9.8, TRHR PAM 6.5 and TRHR ag 0.8.
Screening COC(=O)c1cc2sc(Cl)cc2n1CC(=O)Nc1cc(C)cc(C)c1 returned D1 ag 2.0, D1 antagonist 4.7, D1 PAM 0.2, TRHR PAM -9.3 and TRHR ag 0.3.
Screening CC(C)C(C(=O)Nc1ccncc1)c1ccc(Cl)cc1 (stereo not given) returned D1 ag 50.8*, D1 antagonist -7.1, D1 PAM 0.2, TRHR PAM -3.5 and TRHR ag 7.7.
